KCNQ2 enhance: potentiators of rat KCNQ2 potassium channel; Potassium voltage-gated channel subfamily KQT member 2 (Rattus norvegicus), O88943; CHO-K1 KCNQ2, FluxOR thallium flux fluorescence; active compounds read high; B-score at 10 µM; hit rate 0.54% among 310,000;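 active means fluorescence ratio B-score at least 3 SD of library B-scores, with initial fluorescence B-score within 3 of them, cut at about 5.3 in these data; same plate scores as AID 2156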;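 further: B-score of peak minus minimum over baseline fluorescence ratio after K+ and Tl+ stimulus; positive B-score means potentiation of KCNQ2 with more thallium influx and brighter signal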
Target sequence (O88943 whole entry, looked up): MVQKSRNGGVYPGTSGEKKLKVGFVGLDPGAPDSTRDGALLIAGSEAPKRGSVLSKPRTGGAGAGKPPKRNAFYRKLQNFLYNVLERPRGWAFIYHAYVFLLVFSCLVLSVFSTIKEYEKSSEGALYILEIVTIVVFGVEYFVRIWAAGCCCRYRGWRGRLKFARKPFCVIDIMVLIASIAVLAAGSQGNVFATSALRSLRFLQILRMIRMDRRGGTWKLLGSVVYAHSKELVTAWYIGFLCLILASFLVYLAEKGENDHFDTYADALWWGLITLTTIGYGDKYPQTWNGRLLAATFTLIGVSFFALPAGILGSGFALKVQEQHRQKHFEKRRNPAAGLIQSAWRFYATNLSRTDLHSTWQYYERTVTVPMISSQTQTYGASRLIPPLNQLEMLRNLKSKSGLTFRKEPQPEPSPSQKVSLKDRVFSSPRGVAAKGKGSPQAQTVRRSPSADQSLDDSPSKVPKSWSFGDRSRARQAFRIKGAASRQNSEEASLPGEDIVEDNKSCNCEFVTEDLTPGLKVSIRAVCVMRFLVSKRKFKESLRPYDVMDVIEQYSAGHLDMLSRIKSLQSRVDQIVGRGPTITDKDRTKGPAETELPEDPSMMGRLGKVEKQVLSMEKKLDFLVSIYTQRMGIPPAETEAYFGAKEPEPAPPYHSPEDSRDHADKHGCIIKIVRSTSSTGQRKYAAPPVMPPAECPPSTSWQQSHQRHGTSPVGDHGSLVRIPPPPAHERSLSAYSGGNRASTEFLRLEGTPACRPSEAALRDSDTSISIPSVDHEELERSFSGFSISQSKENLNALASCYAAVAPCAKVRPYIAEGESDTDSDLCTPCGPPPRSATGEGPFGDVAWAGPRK
KCNQ2 block: rat KCNQ2 potassium channel inhibitors, primary screen, cell-based, CHO-K1, FluxOR thallium flux, B-score; 20 min; active compounds read low; B-score at 10 µM; hit rate 1.1% among 310,000; AID 2156, 2009;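 active means fluorescence ratio B-score at most minus 3 library SDs, with starting brightness B-score within 2 library SDs, cut at about -5.5 in these data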
Starred values were filed as active, the others as inactive. Compounds with a hit are over-represented: about 1.6% of the library has one in this group of screens.

COCCN(Cc1ccco1)C(=O)Cn1ncc2c(=O)oc3ccccc3c21 was read as KCNQ2 block inactive.
For CCCn1c(=O)c(C(=O)NCc2ccc3c(c2)OCO3)c(O)c2ccccc21 the results were KCNQ2 enhance -5.9 and KCNQ2 block -5.9*.
For CCCn1nnnc1NCc1cccc(OC)c1 the results were KCNQ2 block inactive.
For Cc1c(NC(=O)C(C)OC(=O)C23CC4CC(CC(Br)(C4)C2)C3)c(=O)n(-c2ccccc2)n1C (stereo not drawn) the results were KCNQ2 block inactive.
`CCCCNC(=O)Cn1c(=O)c2c(ncn2CC)n(Cc2ccccc2)c1=O` gave KCNQ2 block inactive.
For Cc1ccc2nsnc2c1S(=O)(=O)N1CCN(Cc2ccc3c(c2)OCO3)CC1 the results were KCNQ2 enhance 0.82 and KCNQ2 block inactive.
Cc1csc(N2CCCC2c2nc3cc(Cl)c(N4CCCCC4)cc3n2CCCO)n1 (stereo not drawn) was read as KCNQ2 enhance 2.4 and KCNQ2 block inactive.
`Cc1cccc(/C(N)=N/OC(=O)c2cccc3ccccc23)c1` gave KCNQ2 enhance -5.7 and KCNQ2 block -5.7*.
Cc1ccc(/C=C2\SC(N3CCCCC3)=NC2=O)cc1 was read as KCNQ2 enhance 0.15 and KCNQ2 block inactive.
For O=C(NCCCN1CCCC1=O)c1c(O)nc2sccn2c1=O the results were KCNQ2 block inactive.
For O=C(COC(=O)c1cccc(Br)c1)NCCNC(=O)COC(=O)c1cccc(Br)c1 the results were KCNQ2 block inactive.
For Clc1ccc2c(c1)Nc1ccccc1CC2 the results were KCNQ2 block inactive.
`CN(CC(=O)Nc1ccc(Cl)cc1)C(=O)c1cc(-c2cccs2)nn1-c1ccccc1` gave KCNQ2 enhance -7.6 and KCNQ2 block -7.6*.
For COCCn1c(N)c(N(Cc2ccccc2)C(=O)c2cc3ccccc3o2)c(=O)[nH]c1=O the results were KCNQ2 enhance 0.37 and KCNQ2 block inactive.
For CCOc1ccccc1C(=O)Nn1c(C2CCC2)nc2ccccc2c1=O the results were KCNQ2 enhance -6.8 and KCNQ2 block -6.8*.
Screening O=C(NCCNCCO)C1(C(F)(F)F)C/C(=C\CCO)CCCO1 (stereo not drawn) returned KCNQ2 block inactive.
O=C(NC(=S)Nc1ccccc1)c1ccc(-c2ccccc2)cc1 was read as KCNQ2 enhance 0.29 and KCNQ2 block inactive.
Screening COc1ccccc1NC(=O)OC(C)c1ccc(Cl)cc1 (stereo not drawn) returned KCNQ2 enhance -5.8 and KCNQ2 block -5.8*.
O=C(c1ccccc1)N1CCC(CC2CC(c3cccc(Br)c3)=NO2)(C(=O)NCC2CCCCC2)CC1 (stereo not drawn) was read as KCNQ2 block inactive.
For OCCC1CN(Cc2cc3c(cc2Cl)OCO3)CCN1C1CCCCC1 (stereo not drawn) the results were KCNQ2 enhance 0.87 and KCNQ2 block inactive.
For Cc1nnsc1C(=O)N1CCC(CO)(Cc2ccccc2Cl)CC1 the results were KCNQ2 enhance 0.51 and KCNQ2 block inactive.
`CCOC(=O)C(C(=O)OCC)C(CC(=O)C1CC1)c1ccccc1` (stereo not drawn) gave KCNQ2 block inactive.
CC(C)(C)c1ccc(CN(Cc2ccccc2)C(c2ccccn2)c2nnnn2C(C)(C)C)cc1 (stereo not drawn) was read as KCNQ2 enhance -9.4 and KCNQ2 block -9.4*.
`Cc1nn(CCCC(=O)NC2CCC(C)CC2)c(=O)c2nn(-c3ccccc3)c(C)c12` (stereo not drawn) gave KCNQ2 block inactive.
Screening CCN(C(=S)NC(=O)c1ccccc1Br)C1CCCCC1 returned KCNQ2 enhance 12* and KCNQ2 block inactive.
COc1ccccc1N(Cc1ccccc1)S(=O)(=O)c1cccc(C(=O)Nc2cccc(C)n2)c1 was read as KCNQ2 enhance -6.4 and KCNQ2 block -6.4*.
Screening CN(C)CCCn1c(SCC(=O)N2c3ccccc3Sc3ccccc32)nc2ccccc2c1=O returned KCNQ2 enhance -6.4 and KCNQ2 block -6.4*.
COc1ccc2nc(N=Nc3ccc(O)c4ccccc34)sc2c1 was read as KCNQ2 enhance 9.3* and KCNQ2 block inactive.
For CN(CC(=O)Nc1ccc(Cl)cc1)C(=O)Cn1[nH]c(=O)c2ccccc2c1=O the results were KCNQ2 block inactive.
Cn1nc(-c2ccccc2)c(C#N)c1Sc1cccc(Cl)c1 was read as KCNQ2 enhance -8.1 and KCNQ2 block -8.1*.
COc1ccccc1NC(=O)CN(Cc1ccco1)C(=O)c1cc2ccccc2o1 was read as KCNQ2 enhance -7.6 and KCNQ2 block -7.6*.
`Oc1c(Br)cc(/C=N/n2c(-c3ccccc3)n[nH]c2=S)c(Br)c1O` gave KCNQ2 block inactive.
`COC(=O)c1ccccc1NC(=O)CN1CCc2ccccc2C1` gave KCNQ2 enhance -7.8 and KCNQ2 block -7.8*.
For O=C(NC(=S)Nc1ccccc1)c1cccs1 the results were KCNQ2 enhance 4.3 and KCNQ2 block inactive.
Screening O=C(Cc1ccc(Cl)cc1)N1CCN(c2ccccc2)CC1 returned KCNQ2 block inactive.
Screening c1ccc2c(c1)CCN(c1ncnc3c1[nH]c1ccccc13)C2 returned KCNQ2 block inactive.
`CC(C)(C)NC(=O)C12CC3CC(CC(Cl)(C3)C1)C2` gave KCNQ2 enhance 2.4 and KCNQ2 block inactive.
Screening O=C(NC(Cc1ccccc1)C(=O)N1CCc2ccccc2C1)c1ccccc1 (stereo not drawn) returned KCNQ2 enhance -6.3 and KCNQ2 block -6.3*.
S=c1[nH]c2ccc(Cl)cc2s1 was read as KCNQ2 enhance 21* and KCNQ2 block inactive.
Screening CCN(CC)CCN1C(=O)/C(=C\c2ccc(Cl)c([N+](=O)[O-])c2)SC1=Nc1ccc(OC)cc1 returned KCNQ2 block inactive.
For O=C(COc1ccc2ccccc2c1Br)N1CCCC1 the results were KCNQ2 enhance 2.3 and KCNQ2 block inactive.
O=C(NCC(O)CN1CCOCC1)c1ccc([N+](=O)[O-])cc1 (stereo not drawn) was read as KCNQ2 block inactive.
Screening CC(=O)c1c(C)nc2ccc(Br)cc2c1-c1ccccc1 returned KCNQ2 enhance -7.8 and KCNQ2 block -7.8*.
COCCNC(=O)/C(C#N)=C/c1ccc(O)cc1 was read as KCNQ2 enhance 0.47 and KCNQ2 block inactive.
`CC(=O)c1cccc(OCC(O)CNCCc2ccc(Cl)cc2)c1` (stereo not drawn) gave KCNQ2 enhance 0.27 and KCNQ2 block inactive.
COc1ccc(C(=O)Nc2c(-c3ccccc3)nc3ccccn23)c(OC)c1 was read as KCNQ2 block inactive.
`COCCn1cc(C(=O)NCc2ccco2)c2c3ccccc3n(C)c2c1=O` gave KCNQ2 enhance 0.07 and KCNQ2 block inactive.
`COc1ccc(C(CNC(=O)c2oc3ccc(F)cc3c2C)N2CCCCC2)cc1` (stereo not drawn) gave KCNQ2 enhance -6.3 and KCNQ2 block -6.3*.
Screening COc1ccc(CNC(=O)Nc2cccs2)cc1OC returned KCNQ2 enhance 1.9 and KCNQ2 block inactive.
For CCOC(=O)c1sc(NC(=O)Nc2ccc(Cl)cc2)nc1C the results were KCNQ2 enhance 1.6 and KCNQ2 block inactive.
`CCOC(=O)Cn1ccc(-c2ccccc2)c(C#N)c1=O` gave KCNQ2 enhance 0.7 and KCNQ2 block inactive.
COCCNC(=S)N/N=C/c1ccc(OCc2ccc(C(=O)OC)cc2)cc1 was read as KCNQ2 enhance 0.52 and KCNQ2 block inactive.

Assay outcomes from PubChem BioAssay.
